Laboratory results published in PubChem BioAssay AID624300 (Southern Research Specialized Biocontainment Screening …, 2012).
Screen size: about 2,400 compounds; about 360 (15%) were called active.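 The calls were made as follows: active = viability falls under 70% at one or more tested concentrations, taken as toxicity; inactive = viability stays over 70% at every dose.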 These entries were drawn from the full list. Entries with a potency or affinity are not part of this list.

Experiment: HeLa cell cytotoxicity, dose response, cytotoxicity control for MgcRacGAP inhibitor project (AID 624300)
Settings: CellTiter-Glo luminescence, 24 h; series mostly up to 100 µM

Row | SMILES | outcome
1 | COc1cc(/C=C2\SC(=Nc3c(C)n(C)n(-c4ccccc4)c3=O)NC2=O)ccc1O | inactive
2 | COc1cc(/C=C2\SC(=S)N(NC(=O)c3ccncc3)C2=O)ccc1O | inactive
3 | CCOc1cc(/C=C2\SC(N)=NC2=O)ccc1O | inactive
4 | COc1cc(/C=C2/SC(=S)N(c3c(C)n(C)n(-c4ccccc4)c3=O)C2=O)ccc1O | inactive
5 | CCOC(=O)C1CCCN(C2=NC(=O)/C(=C/c3ccc(O)c(OC)c3)S2)C1 (stereo unspecified) | inactive
6 | COc1cc(C=C2NC(=O)NC2=O)ccc1O | inactive
7 | COc1cc(/C=C2\SC(N3CCC(C)CC3)=NC2=O)ccc1O | inactive
8 | O=C1/C(=C\c2ccc(O)c(O)c2)N=C2CCCCCN12 | inactive
9 | COc1cc(/C=N/NC(=O)c2cccc(N3CCCC3=O)c2)ccc1O | inactive
10 | COc1ccc2cc(C(=O)Nc3ccc(O)cc3)sc(=O)c2c1OC | inactive
11 | CC(C)(C)NC(=S)Nc1ccc(Nc2ccccc2)cc1 | inactive
12 | Oc1ccc(Cl)cc1C=Nc1ccc2c3c(cccc13)CC2 | inactive
13 | CC(=O)N1CCN(c2ccc(NCc3ccc4c(c3)OCO4)cc2)CC1 | inactive
14 | O=C(Nc1ccc(O)cc1)c1ccc2c(c1)C(=O)N(Cc1ccccc1)C2=O | inactive
15 | Nc1c(/C=C2/C=CC(=O)C(O)=C2)c(=O)nc2sc(CC(=O)N3CCOCC3)nn12 | inactive
16 | Cc1ccc(-c2csc3n[nH]c(=S)n23)cc1 | inactive
17 | COc1cc(/C=C/C(=O)OCC(=O)Nc2cc(S(=O)(=O)N3CCCCC3)ccc2C)ccc1O | inactive
18 | COc1cc(/C=c2\sc3n(c2=O)CCCN=3)ccc1O | inactive
19 | COc1cc(/C=C2\SC(N)=NC2=O)cc(Cl)c1O | inactive
20 | COc1cc(/C=C2\SC(c3ccc(C)cc3)=NC2=O)cc(OC)c1O | inactive
21 | COc1cc(/C=C2\SC(=S)N(NC(=O)c3cccc(O)c3)C2=O)ccc1O | inactive
22 | COc1cc(/C=C2\SC(=S)N(NC(=O)c3ccc(O)cc3)C2=O)ccc1O | inactive
23 | COc1cc(C=C2CN(C)C(=O)C2=O)ccc1O | inactive
24 | CNc1nc2c3ccccc3n(C(C)=O)c2s1 | inactive

Row | SMILES | outcome
25 | COc1ccc(C2NC(=O)C(C#N)=C(S)N2c2ccccc2)cc1OC (stereo unspecified) | inactive
26 | CCOCCCNc1nc(=S)[nH]c2cc(OC)c(OC)cc12 | inactive
27 | COc1ccc(CN(C)CCc2ccccn2)c(OC)c1OC | inactive
28 | CN(C)c1ncnc2c1NC1=C(S2)C(=NCCCC(=O)O)CC(C)(C)C1 | inactive
29 | O=C(N/N=C/c1ccc(O)cc1)c1csc2ccccc12 | inactive
30 | COc1cc(/C=N/NC(=O)CCc2n[nH]c(=O)[nH]c2=O)ccc1O | inactive
31 | CN1CCN(CCOCCOc2ccc(Br)cc2Cl)CC1 | inactive
32 | Clc1cc(Br)ccc1OCCOCCN1CCCC1 | inactive
33 | CCCCn1c(=S)[nH]c2c(=O)n(C)c(=O)n(C)c21 | inactive
34 | O=[N+]([O-])/C(C=Nc1ccccc1O)=C\Nc1ccccc1O | inactive
35 | CN(Cc1ccccc1)C(=O)C1CCCN(Cc2ccc(Cl)cc2)C1 (stereo unspecified) | inactive
36 | COc1cc(/C=N/NC(=O)c2ccccc2NS(=O)(=O)c2cccs2)ccc1O | inactive
37 | CCOc1cc(/C=C2\C(=O)N(Cc3ccco3)C(C)=C2C(=O)OC)ccc1O | inactive
38 | COC(=O)C1=C(C)N(Cc2ccco2)C(=O)C1 | inactive
39 | Oc1ccc(Br)cc1C=Nc1ccc2c3c(cccc13)CC2 | inactive
40 | C#CCOCCOCCOCCNc1nc(N2CCN(C(=O)C([C@@H](C)O)n3cc([C@@H](N)CCCCN)nn3)CC2)nc(N2CCN(C(=O)[C@H](CCCN=C(N)N)n3cc(C(N)[C@@H](C)CC)nn3)CC2)n1 (stereo partly specified) | inactive
41 | CCC(CC)N1CCN(C(=O)c2cccc(Cl)c2)CC1 | inactive
42 | COc1cc(/C(C)=N/N2CCN(c3ccccc3OC)CC2)ccc1O | inactive
43 | CN(C)C(=S)N=c1ssc(=S)n1Cc1cccnc1 | inactive
44 | COc1cc(/C=N/n2c(-c3cc(C)[nH]n3)n[nH]c2=S)cc(OC)c1OC | inactive
45 | COc1c(-c2ccc(O)c(O)c2)oc2cc(O)cc(O)c2c1=O | inactive
46 | O=c1oc(-c2ccc(O)c(O)c2)cc2cccc(O)c12 | inactive
47 | CCOC(=O)c1[nH]c2ccccc2c1NC(=S)Nc1cc(C)ccc1C | inactive
48 | O=C(CN1CCN(c2ccc(O)cc2)CC1)Nc1ccccc1C(=O)NCCc1ccccc1 | inactive

Row | SMILES | outcome
49 | S=c1[nH]nc(-c2ccco2)n1/N=C/c1ccc(Cl)cc1 | inactive
50 | COc1cc2c(cc1OC)C1(CCCC1)C(N)=C2C#N | inactive
51 | Oc1cc(O)cc(-c2cc3ccc(O)cc3o2)c1 | inactive
52 | COc1ccc(NC2CCCN(C(=O)C3=NNC(=O)CC3)C2)cc1 (stereo unspecified) | inactive
53 | N#Cc1ccccc1OCCCN1CCC(Cc2ccccc2)CC1 | inactive
54 | Cc1nnc(N=c2ssnc2Cl)o1 | inactive
55 | COc1cc(C(C)=NNC(=O)c2ccncc2)ccc1O | inactive
56 | CCCn1c(=O)c2ccccc2n2c(SCCNCCO)nnc12 | inactive
57 | Cc1ccc(NCc2ccccc2O)cc1C | inactive
58 | O=C1OCC/C1=C\c1ccc(O)cc1 | inactive
59 | COc1cc(/C=N/NC(=O)/C(=C/c2ccccc2)CCO)ccc1O | inactive
60 | CCN(CC)CCOC(=O)c1ccc(N/C=C(/C#N)c2nc(-c3ccc4c(c3)OCO4)cs2)cc1 | inactive
61 | COc1ccc(-c2cc(C(=O)Nc3ccc(O)cc3)c3ccccc3n2)cc1OC | inactive
62 | Cc1cc(NC(=O)c2sc3ccccc3c2O)no1 | inactive
63 | COc1cccc(C(=O)N2CCN(C3CCN(Cc4ccccc4)CC3)CC2)c1OC | inactive
64 | CCN(CC)c1ccc(NC(=O)CN2CCN(c3ccccn3)CC2)cc1 | inactive
65 | O=C(/C(=C/c1cccnc1)n1ccnc1)c1ccc(Cl)cc1Cl | inactive
66 | COc1cc(/C=N/NC(=S)NCCN2CCOCC2)ccc1O | inactive
67 | CCOc1cc(/C=N/NC(=O)c2cc(C3CC3)[nH]n2)ccc1O | inactive
68 | CCOc1cc(/C=N/NC(=O)C(OC)c2ccccc2)ccc1O (stereo unspecified) | inactive
69 | CCOc1cc(C=NNC(=O)CCCC(=O)NN=Cc2ccc(O)c(OCC)c2)ccc1O | inactive
70 | COc1cc(/C=N/NC(=O)CC(=O)NC2CCCCC2)ccc1O | inactive
71 | O=C(N/N=C/c1ccc(O)cc1)NC12CC3CC(CC(C3)C1)C2 | inactive
72 | CCOc1cc(/C=N/NC(=O)C2CCCC2)ccc1O | inactive

Row | SMILES | outcome
73 | COc1cc(/C=N\NC(=O)C2CC3C=CC2C3)ccc1O (stereo unspecified) | inactive
74 | CSc1nc(O)c(/C=C2\C=Nc3ccccc32)[nH]1 | inactive
75 | COc1ccc(NC2CCCN(C(=O)c3ccc(C)c(N4CCNC4=O)c3)C2)cc1 (stereo unspecified) | inactive
76 | CCOCCCNCC(=O)NCC1CCCCC1 | inactive
77 | COc1cc(NC(=O)COC(=O)/C=C/c2ccc(O)c(OC)c2)cc(OC)c1 | inactive
78 | Nc1ccc(N2CCN(c3ccccc3)CC2)c(F)c1 | inactive
79 | O=C1CSC(=S)N1Nc1ccccc1 | inactive
80 | Nc1ccc(N=Nc2ccc(O)cc2)c(N)n1 | inactive
81 | Cc1ccc(N2C(S)=C(C#N)C(=O)NC23CCCCC3)cc1 | inactive
82 | Cc1cccc(-n2c(=O)c3ccccc3n3c(=S)[nH]nc23)c1C | inactive
83 | OCCN1CCN(CC(O)COC(c2ccc(F)cc2)c2ccc(F)cc2)CC1 (stereo unspecified) | inactive
84 | COc1ccc(OCC(O)CN2CCCC2)cc1 (stereo unspecified) | inactive
85 | c1ccc(CNC23CC4CC(CC(C4)C2)C3)nc1 | inactive
86 | COc1ccc(S(=O)(=O)N2CCC(N3CCN(Cc4ccccc4)CC3)CC2)cc1 | inactive
87 | O=C(CSc1cn[nH]n1)Nc1cccc(C(=O)O)c1 | inactive
88 | Cc1cc(C)c(OCCCCN(C)Cc2ccccc2)c(C)c1 | inactive
89 | CN(CCOc1ccc(Cl)c(Cl)c1)Cc1ccccc1 | inactive
90 | Cc1ccc(OCCCCNC(C)(C)C)c([N+](=O)[O-])c1 | inactive
91 | Cc1ccc(-n2[nH]c(=O)c3cccnc32)cc1 | inactive
92 | Nc1ccc(N2CCN(C(=O)c3cccs3)CC2)cc1 | inactive
93 | COc1cc(/C=C/C(=O)OCC(=O)NCCCc2ccccc2)ccc1O | inactive
94 | COc1cc(/C=N/Nc2nc3ccccc3s2)ccc1O | inactive
95 | CC(=O)Nc1n[nH]c(=S)s1 | inactive
96 | O=C(N/N=C/c1sc2ccccc2c1O)c1cccc2ccccc12 | inactive

Row | SMILES | outcome
97 | O=C(CNC(=O)c1ccc2c(c1)OCCO2)N/N=C/c1ccc(O)cc1O | inactive
98 | CN(C)/C=C1/C=C(c2ccccc2)OC1=O | inactive
99 | COc1cc(/C=N/N=C2/NC(=O)C(c3ccccc3)S2)ccc1O (stereo unspecified) | inactive
100 | O=C(CN1CCCCCC1)NN(Cc1ccccc1)c1ccccc1 | inactive
101 | S=C(NCCCN1CCOCC1)Nc1ccc(Nc2ccccc2)cc1 | inactive
102 | COc1cc(CNc2ncc(-c3ccc(Br)cc3)n2C)cc(OC)c1O | inactive
103 | COc1ccccc1CNc1ncc(-c2ccccc2)n1C | inactive
104 | Cc1ccc(CNc2ncc(-c3ccccc3)n2C)o1 | inactive
105 | Clc1ccccc1CNCc1ccc2c(c1)OCO2 | inactive
106 | COc1ccc(CNc2ncc(-c3ccc(Br)cc3)n2C)cc1OC | inactive
107 | Cn1c(-c2ccccc2)cnc1NCc1ccc(-c2ccccc2)cc1 | inactive
108 | O=C1c2ccccc2C(=O)N1/N=C/c1ccc(O)c(O)c1 | inactive
109 | COc1ccc(C(=O)CCC(=O)Nc2cc(Cl)c(O)c(Cl)c2)cc1 | inactive
110 | N#CC1=C(N)NC(=S)C(C(N)=O)C1c1ccc([N+](=O)[O-])cc1 (stereo unspecified) | inactive
111 | Cc1ccc(COC(=O)Cc2coc3cc(O)ccc23)cc1 | inactive
112 | CCS(=O)(=O)c1cc([N+](=O)[O-])c(Sc2ccccc2N)s1 | inactive
113 | CCOc1cc(/C=N/NC(=O)NN(C)c2ncc(C(F)(F)F)cc2Cl)ccc1O | inactive
114 | O=C(Cc1ccc(Cl)cc1)N/N=C/c1ccc(O)c(O)c1 | inactive
115 | O=c1c(O)c(-c2ccc(O)c(O)c2)oc2cc(O)ccc12 | inactive
116 | COC(=O)c1[nH]c2ccc(Cl)cc2c1NC(=O)Oc1ccccc1 | inactive
